Among the data in PubChem BioAssay are composite z-score and z-score values, retold here.

The subject of experiment [1] is XIP peptide (Xip251-270) binding. Description: XIP fragment 251-270 binding compounds – biochemical, small-molecule microarray, fluorescence 635/667 nm, 0.1 µg/mL protein, primary screen (AID 1182). Conditions: fluorescent protein binding, 635 nm, higher = more signal, called active from +8 up or from −8 down.
In the next experiment the test system is XIP peptide (Xip251-270). Kind of experiment: compounds binding XIP fragment 251-270 – biochemical, small-molecule microarray, fluorescence 635/667 nm, 0.5 µg/mL protein, primary screen (AID 1183). Conditions: fluorescence 635 nm, higher = more signal.
Experiment [2] in a line: blood-stage malaria parasite viability loss – strain 3D7, DAPI fluorescence, 100 nL, primary screen (AID 1184).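 Note: parasites grown inside human red blood cells in medium with human serum.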 Conditions: P. falciparum 3D7 growth, 3 d, higher = more signal.
The target in experiment [3] is Homeobox protein Hox-A13 (Mus musculus) (UniProt Q62424). Kind of experiment: disruptors of Hoxa13 oligonucleotide interaction – biochemical, fluorescence polarization, labeled oligonucleotide, primary screen (AID 1185). The settings on record: Hoxa13:DNA binding, 15 min, higher = more signal, called active from +8 up or from −8 down. A general note: Fluorescence polarisation rises when a labelled molecule tumbles more slowly, as on binding a larger partner.
Chain of Homeobox protein Hox-A13 (Mus musculus) (Q62424 whole entry, looked up): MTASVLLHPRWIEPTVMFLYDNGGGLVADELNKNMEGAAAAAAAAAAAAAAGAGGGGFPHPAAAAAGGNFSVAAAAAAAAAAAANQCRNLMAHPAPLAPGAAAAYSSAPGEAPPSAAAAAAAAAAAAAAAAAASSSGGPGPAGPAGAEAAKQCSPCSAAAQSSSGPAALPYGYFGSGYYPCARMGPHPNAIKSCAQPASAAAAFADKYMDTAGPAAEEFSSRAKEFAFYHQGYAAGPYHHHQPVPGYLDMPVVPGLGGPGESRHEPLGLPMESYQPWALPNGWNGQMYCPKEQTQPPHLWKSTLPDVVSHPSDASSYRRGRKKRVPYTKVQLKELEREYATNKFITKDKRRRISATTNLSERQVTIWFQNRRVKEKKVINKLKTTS

The nature of experiment [4]: blockers of DNA damage checkpoint Chk1 activation – imaging, HeLa, hydroxyurea, phospho-Chk1 antibody, percent positive cells, primary screen (AID 1186). The settings on record: hydroxyurea-induced phospho-Chk1 immunofluorescence imaging, higher = more signal.
A short description of experiment [5]: blockers of DNA damage checkpoint Chk1 activation – imaging, HeLa, hydroxyurea, phospho-Chk1 nuclear intensity, primary screen (AID 1187). Conditions: hydroxyurea-induced phospho-Chk1 immunofluorescence imaging, higher = more signal.

Activity calls are given as the source filed them. Unless noted, the rule behind the calls is not given here.

Turning to `CO[C@H]1O[C@H](CO)[C@@H](OC(=O)Nc2ccc(C(F)(F)F)cc2)[C@H](OC(=O)Nc2ccc3c(c2)OCO3)[C@@H]1OC(=O)Nc1ccc2c(c1)OCO2`, the values for the composite z-score (in experiment [1]; in the experiment with XIP peptide (Xip251-270)) were 1.42 (inactive) and 0.901, respectively. Further, the z-score is -2.09 in experiment [2], -5.46 (inactive) in experiment [3], -0.328 (inactive) in experiment [4] and -0.0864 (inactive) in experiment [5].

On to `O=C(NCCN1CCOCC1)C1N=C(c2ccc(OCCCO)cc2)N(c2ccccc2)O1` (configuration not stated), for which the composite z-score in experiment [1] was 2.46 (inactive); in the experiment on XIP peptide (Xip251-270), 0.738. Besides, the z-score in experiment [2] is -0.122; in experiment [3], -1.6 (inactive); in experiment [4], -0.227 (inactive); in experiment [5], -0.0873 (inactive).

Take `COCCOC(=O)N1C(=O)[C@@]2(c3cc(C#CCC(C(=O)OC)C(=O)OC)ccc31)[C@H](C(=O)N1CCN(c3ncccn3)CC1)[C@H]1C(=O)O[C@H](c3ccccc3)[C@H](c3ccccc3)N1[C@@H]2c1ccccc1OCCO`: the composite z-score in experiment [1] was 0.171 (inactive); in the experiment with XIP peptide (Xip251-270), 0.679. Also, the z-score was -2.03 in experiment [2], -0.504 (inactive) in experiment [3], 0.0845 (inactive) in experiment [4] and 0.176 (inactive) in experiment [5].

With `CC(C)[Si]1(C(C)C)O[C@@H](c2ccccc2)c2cc(-c3ccc(-c4ccc(Cl)c(Cl)c4)o3)nc(-c3ccccc3)c21`, the composite z-score in experiment [1] was -0.142 (inactive); in the experiment on XIP peptide (Xip251-270), 0.6. Also, the z-score is 0.283 in experiment [2], -1.68 (inactive) in experiment [3], 0.025 (inactive) in experiment [4] and -0.606 (inactive) in experiment [5].

In the case of `COCCOC(=O)N1C(=O)[C@@]2(c3cc(C#CC4(O)CCCCCC4)ccc31)[C@H](c1ccc(OCCO)cc1)N1[C@H](c3ccccc3)[C@H](c3ccccc3)OC(=O)[C@H]1[C@@H]2C(=O)N1CCN(c2ncccn2)CC1`, the composite z-score in experiment [1] was 0.647 (inactive); in the experiment on XIP peptide (Xip251-270) it was 0.61. The z-score is -2.06 in experiment [2], 0.253 (inactive) in experiment [3], -0.0615 (inactive) in experiment [4] and 0.22 (inactive) in experiment [5].

As to `C=C[C@H](OC)[C@@H](OC(=O)Nc1ccc(OC)cc1)c1ccc(O)c(F)c1`, the composite z-score was -0.0346 (inactive) in experiment [1] and -0.893 in the experiment on XIP peptide (Xip251-270). For the same compound, the z-score in experiment [2] is -0.343; in experiment [3] it was -3.1 (inactive); in experiment [4], 0.495 (inactive); in experiment [5], 0.76 (inactive).

Turning to `NC(=O)N1C(=O)C2C(C1=O)C1C=C(c3ccc(CO)cc3)C2C(c2cccs2)N1Cc1cccc(OC(F)(F)F)c1` (configuration not stated), the composite z-score in experiment [1] is 0.0478 (inactive); in the experiment with XIP peptide (Xip251-270) it was -0.814. The z-score in experiment [2] is -2.86; in experiment [3], -1.04 (inactive); in experiment [4], 0.0422 (inactive); in experiment [5] it was 0.723 (inactive).

Regarding `O=C1C2C=CC(C(O)Cc3ccccc3)N(n3cnnc3)C2C(=O)N1Cc1ccccc1` (configuration not stated), the composite z-score is -0.139 (inactive) in experiment [1] and 0.686 in the experiment on XIP peptide (Xip251-270). For the same compound, the z-score in experiment [2] was -1.29; in experiment [3], -3.18 (inactive); in experiment [4], -0.179 (inactive); in experiment [5], -0.472 (inactive).

Regarding `CC(C)=CCN[C@H](CO)c1ccccc1`, the composite z-score was -0.0202 (inactive) in experiment [1] and -0.319 with XIP peptide (Xip251-270). Moreover, the z-score was -1.72 in experiment [2], 0.039 (inactive) in experiment [3], 0.257 (inactive) in experiment [4] and -0.0254 (inactive) in experiment [5].

Turning to `O=C1O[C@@H](c2ccccc2)[C@@H](c2ccccc2)N2[C@@H](c3ccccc3OCCO)[C@]3(C(=O)Nc4ccc(C#CC5=CCCCC5)cc43)[C@@H](C(=O)N3CCCCCCC3)[C@H]12`, the figures for the composite z-score (in experiment [1]; in the experiment on XIP peptide (Xip251-270)) were 5.92 (inactive) and 0.797, respectively. The z-score is -2 in experiment [2], -13.8 (active) in experiment [3], -0.0478 (inactive) in experiment [4] and -0.372 (inactive) in experiment [5].

As for `COc1cc(NN2C(C(O)c3ccco3)C=CC3C(=O)N(c4ccccc4)C(=O)C32)cc(OC)c1OC` (configuration not stated), the figures for the composite z-score (in experiment [1]; in the experiment with XIP peptide (Xip251-270)) were 0.318 (inactive) and 0.737, respectively. The z-score in experiment [2] was -0.372; in experiment [3], -3.83 (inactive); in experiment [4] it was 0.153 (inactive); in experiment [5] it was -0.416 (inactive).

Turning to `CCCc1cc2c(n1Cc1cc(F)cc(F)c1)C(C)C1CN(C(=O)c3ccccc3)C(C)(C(=O)OC)C21` (configuration not stated), the composite z-score in experiment [1] was 0.264 (inactive); in the experiment on XIP peptide (Xip251-270), -0.0681. Besides, the z-score in experiment [2] was -1.32; in experiment [3] it was -2.41 (inactive); in experiment [4] it was 0.789 (inactive); in experiment [5], 0.0213 (inactive).

For the compound `CO[C@H]1O[C@H](CO)[C@@H](OC(=O)Nc2cccc(F)c2)[C@H](OC(=O)Nc2ccccc2)[C@@H]1OC(=O)Nc1ccccc1`, the composite z-score in experiment [1] is 1.23 (inactive); in the experiment with XIP peptide (Xip251-270), 0.82. Moreover, the z-score in experiment [2] was -1.26; in experiment [3], -6.57 (inactive); in experiment [4], 0.108 (inactive); in experiment [5] it was 0.358 (inactive).

Take `CCc1cccc(NC(=O)O[C@H]2[C@H](OC(=O)Nc3ccccc3-c3ccccc3)[C@@H](OC(=O)Nc3ccccc3-c3ccccc3)[C@@H](OC)O[C@@H]2CO)c1`: the composite z-score in experiment [1] was 1.04 (inactive); with XIP peptide (Xip251-270), 0.859. Besides, the z-score in experiment [2] is -1.8; in experiment [3] it was -2.99 (inactive); in experiment [4], 0.167 (inactive); in experiment [5] it was 0.62 (inactive).

On to `COC(=O)[C@@]1(Cc2ccc(F)cc2)[C@H]2c3cc(C(=O)N4CCCC4)n(CCCNc4ncc(C(F)(F)F)cc4Cl)c3C[C@H]2CN1C(=O)c1ccccc1`, for which the composite z-score in experiment [1] was 0.1 (inactive); in the experiment on XIP peptide (Xip251-270) it was 0.716. For the same compound, the z-score was -1.41 in experiment [2], -4.2 (inactive) in experiment [3], 0.919 (inactive) in experiment [4] and 0.259 (inactive) in experiment [5].

For `C=C(C)[C@@H]1CC=C(C(O)C2C=CC3C(=O)N(c4ccccc4)C(=O)C3N2Nc2ccccc2)CC1` (some centres not stated), the figures for the composite z-score (in experiment [1]; in the experiment with XIP peptide (Xip251-270)) were 0.0668 (inactive) and 0.717, respectively. Besides, the z-score in experiment [2] is 0.759; in experiment [3], -2.62 (inactive); in experiment [4] it was -0.437 (inactive); in experiment [5], -0.626 (inactive).

With `[N-]=[N+]=NCc1ccccc1[C@@H]1OC(c2ccc(OCCCO)cc2)=N[C@]1(Cc1ccccc1)C(N)=O`, the figures for the composite z-score (in experiment [1]; in the experiment on XIP peptide (Xip251-270)) were 0.906 (inactive) and 0.689, respectively. Further, the z-score in experiment [2] was -2.13; in experiment [3] it was -3.49 (inactive); in experiment [4], -0.395 (inactive); in experiment [5] it was -0.0798 (inactive).
